# Data taken from PubChem BioAssay.
# Active and inactive are the calls of the source. No rule for the calls is given here.
# Target: Pantothenate synthetase (Mycobacterium tuberculosis (strain ATCC 25618 / H37Rv)) (UniProt P9WIL5)
# Assay: Recombinant Mtb pantothenate synthetase (PanC) inhibitors, coupled enzyme, confirmatory (AID 375);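 also: 0% = full reaction with vehicle and 100% = no enzyme background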
# Settings: coupled enzyme assay; at 10 µM, hits give high values
# Pantothenate synthetase (Mycobacterium tuberculosis (strain ATCC 25618 / H37Rv)), sequence (P9WIL5 whole entry, looked up): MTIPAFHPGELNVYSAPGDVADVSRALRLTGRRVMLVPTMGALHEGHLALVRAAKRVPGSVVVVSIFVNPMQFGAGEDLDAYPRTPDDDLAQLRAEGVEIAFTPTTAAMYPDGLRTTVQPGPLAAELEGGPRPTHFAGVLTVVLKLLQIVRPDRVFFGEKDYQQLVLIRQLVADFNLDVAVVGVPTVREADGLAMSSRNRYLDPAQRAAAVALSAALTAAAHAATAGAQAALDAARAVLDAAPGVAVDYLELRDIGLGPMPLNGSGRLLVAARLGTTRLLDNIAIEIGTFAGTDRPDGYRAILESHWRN
row,SMILES,inhibition
1,CCOc1ccc(N2CC(C(=O)Nc3ccc(F)cc3F)CC2=O)cc1 (centres undefined),6% (inactive)
2,O=c1c2ccccc2nc(-c2cccc(Cl)c2)n1O,4% (inactive)
3,CCCN(CCC)C(=O)C(CCC(=O)O)NC(=O)c1ccccc1 (centres undefined),0% (inactive)
4,Cn1ccnc1SCC(=O)Nc1ccc2ccccc2c1,2% (inactive)
5,COc1cccc(NC(=O)CSc2nnc(Cc3cccn3C)n2-c2ccc(F)cc2)c1,4% (inactive)
6,Cc1ccc(N2CCN(S(=O)(=O)N(C)C)CC2)c(C)c1,0% (inactive)
7,Brc1ccc2ncnc(Nc3ccc(N4CCOCC4)cc3)c2c1,0% (inactive)
8,O=C(CN1CCN(Cc2ccccc2)CC1)NCC1COc2ccccc2O1 (centres undefined),0% (inactive)
9,C#CCOC(=O)C1C2C=CC(C2)C1C(=O)O (centres undefined),1% (inactive)
10,CC1CCN(C(=O)CSCC(=O)Nc2nc(-c3cccs3)cs2)CC1,0% (inactive)
11,Cc1cccn2c(=O)c3cc(C#N)c(=NC(=O)c4cccnc4)n(CC4CCCO4)c3nc12 (centres undefined),0% (inactive)
12,CCC(=O)Nc1ccc(NC(=O)c2cccc(OC)c2)nc1,0% (inactive)
13,O=C(CCNNC(=O)c1ccncc1)NCc1ccccc1,0% (inactive)
14,COc1ccc(C2CC(c3ccc(OC)cc3)n3nc(N)nc3N2)cc1 (centres undefined),0% (inactive)
15,CCC1=C(C(=O)OC)C(c2cc(OC)ccc2OC)C(C#N)=C(N)O1 (centres undefined),8% (inactive)
16,CSCCC(NC(=O)CCN1C(=O)c2ccccc2C1=O)C(=O)O (centres undefined),0% (inactive)
17,Cc1c(NC(=O)CSc2nnc3sc4ccccc4n23)c(=O)n(-c2ccccc2)n1C,0% (inactive)
18,COc1ccc(C2c3c(oc4ccccc4c3=O)C(=O)N2c2ccc(C)cn2)cc1OC (centres undefined),0% (inactive)
19,CC1CCc2nn(CC(=O)N3CCN(C(=O)c4ccco4)CC3)cc2C1 (centres undefined),10% (inactive)
20,CC1(C)CC(=O)C(C=Nc2ccc3c(c2)OCO3)=C(O)C1,7% (inactive)

row,SMILES,inhibition
1,O=C(COC(=O)C1CC(=O)N(c2ccccc2)C1)c1ccccc1 (centres undefined),0% (inactive)
2,COc1ccc2c(c1OC)C(=O)N(c1ccc3c(c1)CCC3)C2=O,2% (inactive)
3,O=C(CSc1nnnn1-c1ccccc1)Nc1nsc(-c2ccc(Cl)cc2)n1,0% (inactive)
4,COc1ccccc1-c1noc(-c2ccco2)n1,6% (inactive)
5,Cc1cc(C)n(CCCNC(=O)c2ccc(S(=O)(=O)NCc3ccco3)cc2)n1,3% (inactive)
6,COc1ccc(N(CC(=O)NCCSC(C)(C)C)S(C)(=O)=O)c(OC)c1,2% (inactive)
7,CC(C)c1ccc(S(=O)(=O)N2CCN(C(=O)c3cccc(F)c3)CC2)cc1,8% (inactive)
8,O=C(NCC(=O)N(CCc1ccccc1)C(C(=O)NC1CCCC1)c1cccnc1)c1ccco1 (centres undefined),3% (inactive)
9,CC(C)(C)NC(=O)C(c1ccco1)N(C(=O)Cn1nnc(-c2ccc(F)cc2)n1)c1ccccc1 (centres undefined),0% (inactive)
10,O=c1[nH]c2cc3c(cc2cc1C(c1nnnn1Cc1ccccc1)N1CCCc2ccccc21)OCO3 (centres undefined),1% (inactive)
11,CCc1cc2c(CN3CCN(CCO)CC3)cc(=O)oc2cc1O,0% (inactive)
12,Cc1nnc(SCC(=O)Nc2ccc3c(c2)OCCO3)n1CC1CCCO1 (centres undefined),0% (inactive)
13,CCc1ccc(Nc2cc(=O)n(C3CCCCC3)c(=O)[nH]2)cc1,0% (inactive)
14,O=C(OCc1cc2ccccc2[nH]c1=O)c1ccco1,0% (inactive)
15,COc1ccc(OC)c(C(=O)c2nc3c(n2O)CCCCC3)c1,0% (inactive)
16,Cc1ccc(C(=O)Nc2ccc3c(c2)OCO3)cc1S(=O)(=O)N1CCCC1,0% (inactive)
17,O=C(Cn1cccc1C(=O)c1ccccc1)NCCN1CCOCC1,0% (inactive)
18,Cc1ccccc1NC(=O)c1ccc(NC(=O)c2ccco2)cc1,0% (inactive)
19,O=C(CN1C(=O)c2ccccc2C1=O)Nc1ccc(S(=O)(=O)NCC2CCCO2)cc1 (centres undefined),0% (inactive)
